Only some compounds are listed: those with a hit (about 2.4% of all), similar ones and a draw of the others.
POLH inh = qHTS for Inhibitors of Polymerase Eta. 1.2% of 390,000 active. DNA polymerase eta (Homo sapiens), Q9Y253. recombinant Pol eta, fluorescent DNA replication assay. Potency, µM (doses to about 114 µM), usual class: inhibitors
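Fluorescent replication assay: 50 nM final substrate added after a 15 min room-temperature compound preincubation with 10 nM enzyme. Signal taken at 0 min and again at 10 min.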
POLB inh = qHTS Assay for Inhibitors of DNA Polymerase Beta; P06746; Pol beta primer extension/strand displacement, fluorescence kinetic; Potency, µM (series often up to 114 µM), actives largely listed as inhibitors; 1.3% of 340,000 active
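Human Pol beta at 10 nM; strand-displacement substrate 50 nM final. Compound exposure 15 min at room temperature before start, reaction 10 min at room temperature.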
FEN1 inhibitor = qHTS Assay for the Inhibitors of Human Flap endonuclease 1 (FEN1); P39748; Recombinant FEN1 flap cleavage, fluorescence, 15 min; Potency, µM (doses to about 114 µM), usual class: inhibitors; 0.35% of 390,000 active; AID 588795, 2011; further: nearly all actives have a fitted effect of over 65% in size
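Potency values derive from four-parameter Hill fits of normalized qHTS data. The reaction used 10 nM FEN1 preincubated 15 min at room temperature with compound, then 50 nM DNA substrate, read at 0 and 15 min.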
Pol kappa inh = qHTS for Inhibitors of Polymerase Kappa | Potency, µM (doses to about 107 µM), usual class: inhibitors | DNA polymerase kappa (Homo sapiens), Q9UBT6 | purified Pol kappa, fluorescent DNA synthesis assay, 10 min | 0.53% of 400,000 active | AID 588579, 2011
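Kinetic fluorescence screen: compound preincubated 15 min RT with 10 nM enzyme; 50 nM substrate (final) initiates; reads at 0/10 min.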
WRN helicase inh = qHTS for Inhibitors of WRN Helicase | Bifunctional 3'-5' exonuclease/ATP-dependent helicase WRN (Homo sapiens), Q14191 | WRN helicase unwinding, fluorescent forked duplex, kinetic | Potency, µM (highest dose often 114 µM), usual class: inhibitors | 0.46% of 360,000 active | AID 651768, 2012; further: nearly all actives have a fitted effect of over 55% in size
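Kinetic fluorescence helicase assay: unwinding of a quenched forked DNA duplex (100 nM final) with 2 mM ATP final raises red fluorescence (525/598 nm). Compounds sat 15 min at room temperature with 20 nM WRN beforehand.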
POLI inh = qHTS for Inhibitors of Polymerase Iota; Pol iota fluorescent replication assay, 10 min; AID 588590, 2011; Potency, µM (top dose mostly 115 µM), usual class: inhibitors; DNA polymerase iota (Homo sapiens), Q9UNA4; 1% of 390,000 active
Target sequence (Q9UNA4 whole entry, looked up): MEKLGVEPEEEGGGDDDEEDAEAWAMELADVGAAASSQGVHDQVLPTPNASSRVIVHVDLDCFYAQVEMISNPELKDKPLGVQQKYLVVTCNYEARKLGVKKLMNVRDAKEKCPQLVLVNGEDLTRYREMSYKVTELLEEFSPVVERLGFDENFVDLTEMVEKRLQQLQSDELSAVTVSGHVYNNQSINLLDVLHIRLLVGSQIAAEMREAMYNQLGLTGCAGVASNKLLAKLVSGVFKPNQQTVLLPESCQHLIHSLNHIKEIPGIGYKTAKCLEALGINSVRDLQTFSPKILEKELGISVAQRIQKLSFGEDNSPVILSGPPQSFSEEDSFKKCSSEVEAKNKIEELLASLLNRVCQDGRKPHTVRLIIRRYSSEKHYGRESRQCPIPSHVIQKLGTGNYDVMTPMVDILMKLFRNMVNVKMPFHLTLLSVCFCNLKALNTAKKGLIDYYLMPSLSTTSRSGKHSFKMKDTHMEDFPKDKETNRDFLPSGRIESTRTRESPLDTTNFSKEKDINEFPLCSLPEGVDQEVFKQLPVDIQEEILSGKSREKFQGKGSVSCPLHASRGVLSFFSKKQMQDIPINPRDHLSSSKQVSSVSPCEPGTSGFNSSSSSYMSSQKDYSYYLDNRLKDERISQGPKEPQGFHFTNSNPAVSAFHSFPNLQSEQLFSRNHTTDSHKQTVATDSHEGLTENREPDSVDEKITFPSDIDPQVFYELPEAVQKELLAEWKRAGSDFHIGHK
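Pol iota at 10 nM preincubated 15 min with compounds at room temperature; reaction started with fluorescent substrate, 50 nM final. Fluorescence read kinetically at 0 and 10 min; buffer-only wells as negative control.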
Numbers stand for hits; – = inactive; ? = inconclusive; · = not tested or not shown; [ ] = remark or other dose. The call rests on the fitted dose curve; in most records, active means well fitted curve in the direction sought with a large enough effect; inconclusive means small, poorly fitted or top-dose-only effect, or another doubt; inactive means no such curve, though single readings can be large; an effect the other way counts as inactive or inconclusive.

SMILES	POLH inh	POLB inh	FEN1 inhibitor	Pol kappa inh	WRN helicase inh	POLI inh
COc1ccc2c(c1)c(CC(=O)NCc1cc([N+](=O)[O-])ccc1O)c(C)n2C(=O)c1ccc(Cl)cc1	45µM	40µM	–	–	?	?
COc1cc(/C=C/C(=O)OCC(=O)Nc2ccc(S(N)(=O)=O)cc2)ccc1O	50µM	–	–	?	–	?
O=C(NN1C(=O)/C(=C/c2ccc(O)cc2)SC1=S)c1ccccc1O	79µM	–	–	–	–[11.6 µM]	?
CC(C)=CCc1c2c(c3occ(-c4ccc(O)cc4)c(=O)c3c1O)C=CC(C)(C)O2	?	?	–	?	–	–
CCOC(=O)C(=Cc1ccc(N(C)C)cc1)C(=O)c1ccccc1	·	·	·	·	–	·
Cc1ccccc1NC(=O)/C(C#N)=C\c1cc(C)n(-c2ccc(C(=O)O)cc2)c1C	22µM	?	–	–	–[11.6 µM]	–
O=c1[nH]c(S)c(/C=C2\C=Nc3ccccc32)s1	40µM	–	–	–	–	–
COc1cccc(Cc2nc3ccccc3nc2SCC(=O)NCCc2ccccc2)c1	–	?	–	–	·	–
CCc1cccc(NC(=O)Cn2c(=O)n(CCc3ccc(OC)c(OC)c3)c(=O)c3ccccc32)c1	–	–	–	–	·	–
CCOC(=O)c1ccc(NC(=O)CN2C(=O)c3cccnc3Sc3ccccc32)cc1	–	–	–	–	·	–
O=C(O)CC(NC(=O)c1ccco1)c1ccco1 (stereo not drawn)	?	79µM	–	–	–	–
Cc1nn2c(=O)cc(COc3ccc(/C=C(\C#N)C(=O)Nc4ccccc4C)cc3)nc2s1	–	?	–	?	·	20µM
NCC1OC(O[C@H]2[C@H](O)[C@@H](OC3C(O)C(N)CC(N)C3OC3OC(CO)C(O)C(O)C3N)O[C@@H]2CO)C(N)C(O)C1O (stereo partly drawn)	·	·	·	–	·	·
COc1cc(/C=C/c2nnc3c4ccccc4ncn23)cc(OC)c1OC	–	?	–	–	56µM	–
CCOc1ccccc1-c1c2cc(O)c(=O)cc-2oc2cc(O)c(O)cc12	28µM	1.6µM	20µM	14µM	89µM	·
CN(C)c1ccc(C(=O)c2ccccc2C(=O)O)c(O)c1	–	–	–	–	–	–
CSc1nc(C)c2c(n1)N(c1ccc(O)cc1)CC2	35µM	?	–	–	–	?
O=C(NCCNCc1ccccc1)c1ccco1	50µM	·	–	?	–[11.6 µM]	20µM
CC(C)c1ccc(S(=O)(=O)/N=C2/C=C(Sc3ncn[nH]3)C(=O)c3ccccc32)cc1	12.6µM	22.4µM	79.4µM	79.4µM	31.6µM	3.55µM
O=C1C=CC(=O)c2c(O)c(Cl)c(Cl)c(O)c21	·	·	·	7.08µM	·	·
CCC(CC)NC(=O)Cc1ccc(S(=O)(=O)N2CCOCC2)s1	10µM	?	–	–	–	?
COc1ccc(NC(=O)/C(C#N)=C/c2ccc(C)o2)cc1	–	–	–	–	·	–
COc1ccc([C@]23Cc4c(ccc5ccccc45)C(O2)C2=C(CC4(CCCCC4)OC2=O)O3)cc1	·	–[22.9 µM]	·	·	·	·
CCN(CC)c1ccc(/C=C/c2ccnc3ccccc23)cc1	·	·	–	–	·	–
CN(C)CCCN(C(=O)c1ccc(S(=O)(=O)N(C)C2CCCCC2)cc1)c1nc2ccc(F)cc2s1	–	–	?	–	–	–
SMILES	POLH inh	POLB inh	FEN1 inhibitor	Pol kappa inh	WRN helicase inh	POLI inh
O=C(Nc1ccc(Br)cn1)c1coc(=O)c(Br)c1	45µM	?	–	?	–	40µM
Nc1ccc(O)c(C(=O)O)c1	·	·	·	1.1µM	·	·
CCOC(=O)N1CCN(C(=O)C2CCN(C(=O)c3ccccc3C)CC2)CC1	32µM	·	?	?	20µM	?
O=C(O)c1ccc2c(c1)C1C=CCC1C(c1ccncc1)N2 (stereo not drawn)	?	?	–	–	–	–
Cc1ccc(S(=O)(=O)/N=C2\C=C(NS(=O)(=O)c3ccccc3)C(=O)c3ccccc32)c(C)c1	–	·	–	–	–	?
O=C(N/N=C/c1ccccc1O)NC12CC3CC(CC(C3)C1)C2	–	–	–	–	–	–
CCN(CC)c1nc(N)c2c(N)n(-c3ccccc3C)c(=S)c(C#N)c2c1C#N	44.7µM	–	–	?	?	?

High-throughput results: PubChem, National Center for Advancing Translational Sciences (NCATS)
